The values below come from PubChem BioAssay AID1851 (National Center for Advancing Translational Sciences (NCATS), 2009).

As usually defined, the AC50 is the concentration giving half of the maximal activity seen.

About 5,800 (36%) of roughly 16,000 compounds were called active. About 23% were inconclusive and are not listed. The call rests on the fitted dose curve; in most records, active means well fitted curve in the direction sought with a large enough effect; inconclusive means small, poorly fitted or top-dose-only effect, or effect the other way; inactive means no such curve, though single readings can be large or run the other way. The list shows a part of the results. Peptide text beside a SMILES is read from it.
On the % scale 0 is the no-effect control and ±100 the full control effect.

The target of the assay is Cytochrome P450 2C19 (Homo sapiens) (UniProt P33261). The assay is described as follows: Cytochrome panel assay with activity outcomes. As to conditions: recombinant CYP, pro-luciferin dealkylation, luminescence, p450-cyp2c19; series mostly up to 57.1 µM; activity, negative = inhibition: at the top concentration.
Cytochrome P450 2C19 (Homo sapiens), sequence (P33261 whole entry, looked up): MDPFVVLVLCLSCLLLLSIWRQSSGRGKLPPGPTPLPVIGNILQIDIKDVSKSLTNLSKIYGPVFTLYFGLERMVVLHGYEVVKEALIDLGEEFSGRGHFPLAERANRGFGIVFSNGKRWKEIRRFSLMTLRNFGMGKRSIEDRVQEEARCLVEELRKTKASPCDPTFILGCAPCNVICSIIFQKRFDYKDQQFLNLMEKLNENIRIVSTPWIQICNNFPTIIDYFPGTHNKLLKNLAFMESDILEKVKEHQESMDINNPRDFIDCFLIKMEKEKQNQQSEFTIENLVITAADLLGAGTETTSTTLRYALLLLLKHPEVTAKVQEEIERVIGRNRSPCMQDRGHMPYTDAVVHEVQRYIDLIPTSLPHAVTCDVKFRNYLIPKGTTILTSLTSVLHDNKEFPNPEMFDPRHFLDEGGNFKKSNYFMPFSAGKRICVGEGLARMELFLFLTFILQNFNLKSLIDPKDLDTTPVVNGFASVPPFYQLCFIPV
On to `O=C(O)CCC(=O)N1CCN(c2ccccn2)CC1`, for which the “activity, negative = inhibition” value was -10.9% (inactive).
The same measure, in the same setting: for `O=C(O)c1[nH]c2c([N+](=O)[O-])cc([N+](=O)[O-])cc2c1C(=O)O` the value was 39.2% [at 11.4 µM] (inactive); for `CC[C@H](C)[C@@H]1O[C@]2(CC[C@@H]1C)C[C@H]1C[C@H](CC=C(C)[C@@H](O[C@@H]3C[C@H](OC)[C@H](O[C@@H]4C[C@H](OC)[C@H](O)[C@H](C)O4)[C@H](C)O3)[C@@H](C)C=CC=C3CO[C@@H]4[C@@H](O)C(C)=C[C@@H](C(=O)O1)[C@]34O)O2`, 33.6% [at 25.6 µM] (inactive).
Consider `c1csc(CNc2ncnc3ccc(-c4ccoc4)cc23)c1`, for which the AC50 was 6.31 µM (active).
Take `c1ccc(Cc2nnc(Sc3ccccc3)c3ccccc23)cc1`: the AC50 was 5.01 µM (active).
Regarding `COC(=O)C1CCC(C)(C(=O)Nc2ccccc2)C1(C)C` (stereo unspecified), the AC50 was 3.55 µM (active).
Same read-out and setting: for `O=C(CSc1nnc(-c2ccccn2)n1Cc1ccco1)Nc1ccc2c(c1)OCO2` the value was 6.31 µM (active).
Regarding `OC(c1ccccc1)(c1ccc(F)cc1)C(c1ccccc1)N1CCOCC1` (stereo unspecified), the AC50 is 2.82 µM (active).
Regarding `O=c1c(-c2ccc(F)cc2)nc2cncnc2n1C1CC1`, the “activity, negative = inhibition” value was 4.09% (inactive).
In the case of `COCCn1c(=O)c(-c2cc(F)cc(F)c2)nc2cnc(N(C)C)nc21`, the “activity, negative = inhibition” value was 38.8% (inactive).
`COc1ccc(-n2c(=O)c(-c3ccccc3)nc3cnc(N4CCOCC4)nc32)cc1`: the “activity, negative = inhibition” value is -53.2% (inactive).
Take `CC(c1ccccc1C(O)c1ccccc1)N(C)C` (stereo unspecified): the “activity, negative = inhibition” value was -16.6% (inactive).
Same read-out and setting: then `COc1ccc(C(=O)n2nc(-c3ccccc3)nc2SC)cc1`, with -24.6% (inactive).
On to `Cc1ccccc1C(=O)N1CCN(c2ccc([N+](=O)[O-])c(NCc3ccco3)c2)CC1`, for which the AC50 is 3.16 µM (active).
As for `NCCCCN`, the “activity, negative = inhibition” value is 31.9% (inactive).
As for `O=S(=O)(c1ccccc1)N1CCC2(CCCN(Cc3ccncc3)C2)CC1`, the AC50 is 0.316 µM (active).
For `NC(=S)N/N=C/c1ccccc1OCc1cccc(Cl)c1`, the AC50 is 2.24 µM (active).
On to `Cc1ccnc(NS(=O)(=O)c2ccc(N=[N+]=[N-])cc2)n1`, for which the “activity, negative = inhibition” value is 39.6% [at 11.4 µM] (inactive).
Same read-out and setting: then `CN(C)CC(CN(C)C)c1ccccn1`, with 4.36% [at 11.4 µM] (inactive).
Take `C/C(CC/C(C)=N/O)=N/O`: the activity, negative = inhibition was 6.8% [at 11.4 µM] (inactive).
The same measure, in the same setting: then `NCCCc1c(-c2ccccc2)nc(N)[nH]c1=O`, with -12.9% [at 11.4 µM] (inactive); and `Cc1noc(C)c1-c1nc(Nc2ccccc2)c2ccccc2n1`, with 0.272% (inactive).
Take `CC(C)NC(=O)/C(=N\O)c1ccccc1`: the “activity, negative = inhibition” value is 5.05% (inactive).
As to `OC[C@@H]1O[C@@H](n2cnc3c(N[C@H]4CCC[C@@H]4O)ncnc32)[C@H](O)[C@H]1O`, the “activity, negative = inhibition” value is -26.2% (inactive).
As for `CCCCCOC(=O)c1c(N)n(CCOC)c2nc3ccccc3nc12`, the AC50 is 14.1 µM (active).
`C=CCn1c(=O)c(C(=O)NCCN(CC)CC)c(O)c2ccccc21`: the “activity, negative = inhibition” value was -15.7% (inactive).
Turning to `Cc1ccc(NC(=O)CC2CS(=O)(=O)CC2CC(=O)Nc2ccc(C)c(C)c2)cc1C` (stereo unspecified), the “activity, negative = inhibition” value is 0.0954% (inactive).
As to `CC(C)(C)NS(=O)(=O)c1ccc(NC(=O)c2cc(-c3ccccc3)nc3ccccc23)cc1`, the AC50 is 2.82 µM (active).
As for `COc1ccc(C(F)(F)F)cc1N/C=C\c1nnnn1-c1ccccc1`, the AC50 was 1.12 µM (active).
The same measure, in the same setting: for `O=C(NC1CCCc2ccccc21)C1CCN(S(=O)(=O)N2CCCCCC2)CC1` (stereo unspecified) the value was 17.8 µM (active).
In the case of `COc1ccccc1-c1nc(N2CCOCC2)c2ccccc2n1`, the “activity, negative = inhibition” value was -12.8% (inactive).
Same read-out and setting: then `COc1ccc(CCNC(=O)Cn2c(=O)oc3ccccc32)cc1OC`, with -24.7% (inactive).
On to `c1ccc2cc(Sc3ncnc4c3oc3ccccc34)ccc2c1`, for which the AC50 was 2 µM (active).
For the compound `CCn1nccc1C(=O)Nc1nc2ccccc2n1CCN1CCCCC1`, the AC50 entry is “inactive”.
On to `CS(=O)(=O)Nc1cccc(-c2nc(N3CCOCC3)c3ccccc3n2)c1`, for which the “activity, negative = inhibition” value is -36.3% (inactive).
On the same count and under the same terms, then `COc1ccc2oc(=O)c(NC(=O)C3CCCCC3)cc2c1`, with -27.6% (inactive).
`O=C(Oc1ccccc1)N1CCC[C@@]2(CCN(c3ncccn3)C2)C1`: the AC50 is 2.51 µM (active).
Still for that read-out and setting: for `Cc1cc(NC(=O)Nc2ccc(N(C)C)cc2)c2cc(F)cc(F)c2n1` the value was 15.8 µM (active).
For `O=C(CCNc1cccc(Cl)c1)c1cccs1`, the AC50 was 3.98 µM (active).
Regarding `CC(=O)N[C@@H](CC(=O)O)C(=O)N[C@@H](CCC(=O)O)C(=O)O` (Ac-Asp-Glu-OH), the AC50 result was “inactive”.
As to `O=c1[nH]c2cc([N+](=O)[O-])c([N+](=O)[O-])cc2[nH]c1=O`, the “activity, negative = inhibition” value is -12.4% (inactive).
With `N#C/C(=C\Nc1ccccn1)C(=O)C1CC1`, the activity, negative = inhibition was -23.3% [at 11.4 µM] (inactive).
As for `O=C(N=NC(=O)c1ccc2c(O)n(C3CCCCC3)c(O)c2c1)c1cccnc1`, the “activity, negative = inhibition” value is -21.3% (inactive).
Still for that read-out and setting: for `Clc1ccc2c(c1)C(N1CCNCC1)=Nc1ccccc1O2` the value was -17.2% [at 25.6 µM] (inactive); for `CC(C)NC(=O)COC(=O)c1cc(=O)[nH]c2ccccc12`, 2.4% (inactive).
The same measure, in the same setting: for `CC(=O)c1cnc2cc(C)nn2c1C` the value was 16.8% (inactive).
Consider `O=C(Nc1cccc(C(F)(F)F)c1)c1ccc(Cn2cc(Br)cn2)o1`, for which the AC50 was 2.24 µM (active).
Turning to `O=c1c(-c2cc(F)cc(F)c2)nc2cncnc2n1C1CC1`, the “activity, negative = inhibition” value is -28.2% (inactive).
On to `C[C@@H](c1ccccc1)N1C(=O)[C@H]2[C@H]3[C@H](O)[C@H](O)C/C(=N/OCc4ccccc4)[C@@H]3CC[C@@H]2C1=O`, for which the activity, negative = inhibition is -24.2% [at 11.4 µM] (inactive).
In the case of `COCCNc1ccnc(-c2ccccc2CN(C)C)n1`, the “activity, negative = inhibition” value is 13.3% (inactive).
Consider `O=C(Nc1ccc(OC(=O)c2cccnc2)cc1)c1cccnc1`, for which the “activity, negative = inhibition” value is 15.1% (inactive).
Turning to `CN1CCN(c2ncc3nc(-c4ccccc4)c(=O)n(Cc4cccs4)c3n2)CC1`, the “activity, negative = inhibition” value is -25.6% (inactive).
Still for that read-out and setting: for `NC(=O)c1ncn([C@@H]2O[C@@H](CO)[C@@H](O)[C@H]2O)c1O` the value was 20.9% (inactive).
As to `CCOC(=O)CCN1C(=O)[C@H]2[C@H]3[C@H](O)[C@H](O)C/C(=N/OC/C=C(\C)CCC=C(C)C)[C@H]3CC[C@@H]2C1=O`, the activity, negative = inhibition was 12.1% [at 11.4 µM] (inactive).
The same measure, in the same setting: for `COc1ccc(-n2c(=O)c(-c3ccc(Cl)cc3)nc3cnc(N4CCNCC4)nc32)cc1` the value was -24.1% (inactive); for `COc1ccc(Oc2ncc3nc(C)c(=O)n(-c4ccc(OC)cc4)c3n2)cc1`, -22% (inactive).
For the compound `CCCCSCc1nc2nc(Cl)c(Cl)nc2[nH]1`, the AC50 is 2 µM (active).
Take `CCOC(=O)CC(NC(=O)c1cccs1)c1ccc(OCC)cc1` (stereo unspecified): the concentration at half-maximal activity (AC50) was 2.82 µM (active).
For the compound `CCOC(=O)c1sc(N(Cc2ccccc2)C(=O)CN2C(=O)CN(C)C2=O)nc1C`, the AC50 was 15.8 µM (active).
`COc1ccc2c(c1)c(CC(=O)O)c(C)n2Cc1ccc(Cl)cc1`: the AC50 was 10 µM (active).
The same measure, in the same setting: for `CC#C[C@]1(O)CC[C@H]2[C@@H]3CCC4=CC(=O)CCC4=C3[C@H](c3ccc(N(C)C)cc3)C[C@@]21C` the value was 7.94 µM (active).
